# Measured values taken from PubChem BioAssay AID1332 (Southern Research Institute, 2008).
# In all, about 1,100 compounds went through this assay and about 170 (15%) were called active. No rule for the calls is given here. Only a sample is shown.
# Assay: Mycobacterium tuberculosis H37Rv growth inhibition, confirmatory dose response, cytotoxicity (AID 1332);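 as to CC50: Vero cells exposed to compounds for 72 hours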;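 as to IC50: bacteria incubated 7 days before adding Alamar blue readout reagent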
# Conditions: M. tuberculosis H37Rv growth inhibition; CC50: measured here: Vero cell cytotoxicity; IC50: measured here: IC50 H37Rv replicates
Compound,IC50 [µg/mL],outcome,CC50 [µg/mL]
C[C@@H]1O[C@@H](O[C@H]2[C@H](Oc3cc(O)c4c(c3)O[C@H](c3ccc(O)cc3)CC4=O)O[C@H](CO)[C@@H](O)[C@@H]2O)[C@H](O)[C@H](O)[C@H]1O,> 20,inactive,–
O[C@@H]1[C@@H](O)C=C2CCN3Cc4cc5c(cc4[C@H]1C23)OCO5 (stereo partly specified),> 20,inactive,0.806
C[C@H](O)C(=O)Nc1c(I)c(C(=O)NC(CO)CO)c(I)c(C(=O)NC(CO)CO)c1I,> 20,inactive,–
O=C(OCC(O)CO)c1ccccc1Nc1ccnc2cc(Cl)ccc12 (stereo unspecified),> 20,inactive,–
COc1ccc([C@@H]2CC(=O)c3c(O)cc(O)cc3O2)cc1O,> 20,inactive,–
CCC(=O)O[C@@H]1CC(=O)O[C@H](C)C/C=C/C=C/[C@@H](O)[C@H](C)C[C@H](CC=O)[C@H](O[C@@H]2O[C@H](C)[C@@H](O[C@H]3C[C@@](C)(O)[C@@H](OC(=O)CC)[C@H](C)O3)[C@H](N(C)C)[C@H]2O)[C@H]1OC,> 20,inactive,–
CN(C)CCn1nnnc1SCC1=C(C(=O)O)N2C(=O)[C@@H](NC(=O)Cc3csc(N)n3)[C@H]2SC1,> 20,inactive,–
CCOC(=O)Nc1ccc2c(c1)N(C(=O)CCN1CCOCC1)c1ccccc1S2,> 20,inactive,–
O=C(O)C1CCCNC1 (stereo unspecified),> 20,inactive,–
CN(C)CCOC(c1ccc(Cl)cc1)c1ccccn1 (stereo unspecified),> 20,inactive,–
CC(N)CCCC(C)(C)O (stereo unspecified),> 20,inactive,–
CN(C)[C@@H]1C(=O)C(C(=O)NCN2CCCC2)=C(O)[C@@]2(O)C(=O)C3=C(O)c4c(O)cccc4[C@@](C)(O)C3CC12 (stereo partly specified),> 20,inactive,–
CN1CCC[C@@H]1CCO[C@](C)(c1ccccc1)c1ccc(Cl)cc1,10.9,active,> 6
N=C(N=C(N)N)N1CCOCC1,> 20,inactive,–
CCC(=O)OC1(C(=O)CCl)[C@@H](C)C[C@H]2[C@@H]3CCC4=CC(=O)C=C[C@]4(C)[C@@]3(F)[C@@H](O)C[C@@]21C (stereo partly specified),> 20,inactive,–
CCN1C[C@]2(COC)CC[C@H](OC)[C@@]34C1[C@]1(OCO[C@@]15C[C@H](OC)[C@H]1C[C@@H]3[C@@H]5[C@H]1OC)[C@@H](O)[C@H]24,> 20,inactive,–
CN(C)CCOC(c1ccccc1)c1ccccc1,> 20,inactive,–
Cc1cc2c(cc1S(N)(=O)=O)S(=O)(=O)CCC2,> 20,inactive,–
CC1CCc2cc(F)cc3c(=O)c(C(=O)O)cn1c23 (stereo unspecified),9.83,active,–
Cc1cc2cc3c(C)cc(=O)oc3c(C)c2o1,> 20,inactive,–
O=c1[nH]c(=O)n([C@H]2CC(O)[C@@H](CO)O2)cc1I (stereo partly specified),> 20,inactive,–
CN1CCc2c(c3ccccc3n2Cc2ccccc2)C1,> 20,inactive,–
